Experimental data: PubChem BioAssay (NCI)
The panel holds about 83,000 compounds, 20% with a hit somewhere; the sample as a whole holds those more often.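 Cell lines were cultured in 96-well plates, exposed to a single compound concentration, and assessed for percent growth 48 hours later.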 Unmarked numbers belong to inactive results. Active and inactive are the calls of the source. The calls were made as follows: active = growth percent below 10; inactive = the rest.

Each molecule was assayed on OVCAR-5 ovarian (assay: NCI-60 one-dose screen, 48 h (100 = growth as untreated, 0 = no growth, -100 = all killed)). Details: 10 µM unless noted.

| SMILES | growth |
| --- | --- |
| Cn1c(=O)c2[nH]c(SC/C(=N/O)c3ccc(Br)cc3)nc2n(C)c1=O | 54.8% |
| Cc1c2ncccc2nc2[nH]c3ccc(OCCN(C)C)cc3c12 | 47.5% |
| COc1ccc(-c2cc(C(=O)N3N=C(c4ccc(N)cc4)CC3c3ccc(Cl)cc3)c3ccccc3n2)cc1 (stereo not drawn) | 51.6% |
| Cc1oc(-c2ccc(Cl)cc2)nc1C1=NN(C(=O)c2ccncc2)C(c2ccccc2)C1 (stereo not drawn) | 105% |
| Nc1cc(C(=O)O)cc(-n2c(O)c(C=C3N=c4ccccc4=N3)sc2=S)c1 | 99% |
| Nc1ncnc2c1N=C(c1ccc(F)cc1)CC(c1cccc(Nc3ccnc4cc(Cl)ccc34)c1)N2 (stereo not drawn) | 107% |
| CCNC(=O)N1CCc2c(Br)c3c(c(OC)c2C1Cc1ccc(OC)cc1)OCO3 (stereo not drawn) | 74.4% |
| Nc1nc2ccccc2c2c(=O)c3cc(Cl)ccc3sc12 | 97.9% |
| Cc1ccc(S(=O)(=O)c2nc(-c3ccccc3)oc2SCC(N)=O)cc1 | 86.9% |
| CCCN(CCSSCCNc1nc(N(C)O)nc(N(C)O)n1)c1nc(N(C)O)nc(N(C)O)n1 | 58% |
| COc1cc(C=C2C(=O)NC(=S)NC2=O)cc(CN2CCCC2)c1O | 106% |
| Cc1cc(C)c2c(c1)N(C)c1ncnc(-n3c(C)nc4cc(C)ccc43)c1CC2C (stereo not drawn) | 91.2% |
| COC1/C=C/OC2(C)Oc3c(C)c(O)c4c(O)c(c(/C=N/N(c5ccccc5)c5ccccc5)c(O)c4c3C2=O)NC(=O)C(C)=C/C=C/C(C)C(O)C(C)C(O)C(C)C(OC(C)=O)C1C (stereo not drawn) | 124% |
| CN(C)Cc1cc(C(C)(C)C)cc(Br)c1O | 107% |
| COC(=O)c1ccc2c(c1)c1c(C)c3cnccc3c(C)c1n2C | -33.3% (active) |
| CN(C)CCCn1c2c(c3cnccc3c1=O)C(=O)c1ccccc1-2 | 0.0676% (active) |
| O=C(NNc1nc2cc(F)ccc2n2c(CN3CCOCC3)ccc12)c1ccccc1 | 28.9% |
| CCOC(=O)C/C(=N\Nc1cc(=O)[nH]c2ccc(OC)cc12)C(=O)OCC | 96.6% |
| COc1ccc(/C=C(/C(=O)N2CCNCC2)c2cc(OC)c(OC)c(OC)c2)cc1O | 86.3% |
| COC(=O)[C@]1(C)CCC[C@]2(C)[C@H]3C[C@@H]4[C@H]5[C@@H]6CC/C(=N\OCC/C(N)=N/O)[C@H]5[C@@]3(CC[C@H]21)CC4(C(C)C)O6 | 93.3% |

| SMILES | growth |
| --- | --- |
| CC/C(=C(\c1ccc(Cl)cc1)c1ccc(OCCN2CCCCC2)cc1)c1ccc(O)cc1 | 70.4% |
| CCN(CC)CCOc1ccc(/C(=C(\C)Cc2ccc(OC)cc2)c2ccc(OC(=O)NCc3ccccc3)cc2)cc1 | 81.9% |
| O=[N+]([O-])c1c(O)c(Cl)cc(Cl)c1Cl | 91.6% |
| C=CC(=O)Nc1cccc(Oc2nccc(Nc3nnc(-c4ccc(Br)cc4)s3)n2)c1 | 95.4% |
| O=S(=O)(Nc1ccc2ccccc2c1)c1ccc(-c2cnc(C3CC3)o2)cc1 | 48% |
| CCCCCc1ccc(S(=O)(=O)Nc2ccc3nc(N)oc3c2)cc1 | 99.5% |
| C=CCN=c1sc(-c2ccc3ccccc3c2)cn1NC(=O)c1cc2ccc1CCc1ccc(cc1)CC2 | 103% |
| c1cc(OCCN2CCCCCC2)ccc1CNc1ccc2nc(CCC3CCCCC3)[nH]c2c1 | 79.5% |
| CC1=C2CC/C(C)=C/CC[C@]3(C)O[C@H]3CC/C(C)=C/[C@H]2OC1 | 81.3% |
| COc1ccc(C(O)c2cc3c(N)c(C(=O)Nc4cccc5ccccc45)sc3nc2C)cc1 (stereo not drawn) | 21.5% |
| CCOc1ncc([N+](=O)[O-])c(OCC)n1 | 101% |
| COc1ccc(C2[C@@H](Cl)C(=O)N2c2cc(OC)c(OC)c(OC)c2)cc1Cl (stereo partly drawn) | 64.4% |
| CS(=O)(=O)c1ccc(-c2nc3ccccc3n2CC(=O)N/N=C/c2ccccc2)cc1 | 98.5% |
| CN1CCN(c2ccc(NC3=CC(=O)c4ncncc4C3=O)cc2)CC1 | -92.3% (active) |
| Cn1c(=O)[nH]c(=O)c2nc3c(nc21)-c1ccccc1C3=O | 99.6% |
| COc1ccc(-c2cc(C(=O)N3N=C(c4ccc(N)cc4)CC3c3ccc(Cl)cc3)c3cc(OC)ccc3n2)cc1 (stereo not drawn) | 76.1% |
| O=c1cc(CP(=O)(O)O)c2cc(O)c(-c3ccccc3)cc2o1 | 101% |
| O=C1c2cccnc2C(=O)c2c1c(C(=O)OCCc1ccccn1)c1ccccn21 | 9.08% (active) |
| Cc1cc(C(=O)CCCC(=O)c2cc(C)c(O)c(C)c2)cc(C)c1O | 95.8% |

Each molecule was assayed on OVCAR-4 ovarian in the same assay as above. Details: 10 µM unless noted.

| SMILES | growth |
| --- | --- |
| Cn1c(=O)c2[nH]c(SC/C(=N/O)c3ccc(Br)cc3)nc2n(C)c1=O | 7.77% (active) |
| Cc1c2ncccc2nc2[nH]c3ccc(OCCN(C)C)cc3c12 | 27.5% |
| COc1ccc(-c2cc(C(=O)N3N=C(c4ccc(N)cc4)CC3c3ccc(Cl)cc3)c3ccccc3n2)cc1 (stereo not drawn) | 59.6% |
| Cc1oc(-c2ccc(Cl)cc2)nc1C1=NN(C(=O)c2ccncc2)C(c2ccccc2)C1 (stereo not drawn) | 85.4% |
| Nc1cc(C(=O)O)cc(-n2c(O)c(C=C3N=c4ccccc4=N3)sc2=S)c1 | 101% |
| Nc1ncnc2c1N=C(c1ccc(F)cc1)CC(c1cccc(Nc3ccnc4cc(Cl)ccc34)c1)N2 (stereo not drawn) | 76.3% |
| CCNC(=O)N1CCc2c(Br)c3c(c(OC)c2C1Cc1ccc(OC)cc1)OCO3 (stereo not drawn) | 54.3% |
| Nc1nc2ccccc2c2c(=O)c3cc(Cl)ccc3sc12 | 87.9% |
| Cc1ccc(S(=O)(=O)c2nc(-c3ccccc3)oc2SCC(N)=O)cc1 | 99.6% |
| CCCN(CCSSCCNc1nc(N(C)O)nc(N(C)O)n1)c1nc(N(C)O)nc(N(C)O)n1 | 55% |
| COc1cc(C=C2C(=O)NC(=S)NC2=O)cc(CN2CCCC2)c1O | 119% |
| Cc1cc(C)c2c(c1)N(C)c1ncnc(-n3c(C)nc4cc(C)ccc43)c1CC2C (stereo not drawn) | 58.1% |
| COC1/C=C/OC2(C)Oc3c(C)c(O)c4c(O)c(c(/C=N/N(c5ccccc5)c5ccccc5)c(O)c4c3C2=O)NC(=O)C(C)=C/C=C/C(C)C(O)C(C)C(O)C(C)C(OC(C)=O)C1C (stereo not drawn) | 69.5% |
| CN(C)Cc1cc(C(C)(C)C)cc(Br)c1O | 102% |
| COC(=O)c1ccc2c(c1)c1c(C)c3cnccc3c(C)c1n2C | -14.8% (active) |
| CN(C)CCCn1c2c(c3cnccc3c1=O)C(=O)c1ccccc1-2 | -9.31% (active) |
| O=C(NNc1nc2cc(F)ccc2n2c(CN3CCOCC3)ccc12)c1ccccc1 | -14.9% (active) |
| CCOC(=O)C/C(=N\Nc1cc(=O)[nH]c2ccc(OC)cc12)C(=O)OCC | 101% |
| COc1ccc(/C=C(/C(=O)N2CCNCC2)c2cc(OC)c(OC)c(OC)c2)cc1O | 78.7% |
| COC(=O)[C@]1(C)CCC[C@]2(C)[C@H]3C[C@@H]4[C@H]5[C@@H]6CC/C(=N\OCC/C(N)=N/O)[C@H]5[C@@]3(CC[C@H]21)CC4(C(C)C)O6 | 51.6% |

| SMILES | growth |
| --- | --- |
| CC/C(=C(\c1ccc(Cl)cc1)c1ccc(OCCN2CCCCC2)cc1)c1ccc(O)cc1 | 36.7% |
| CCN(CC)CCOc1ccc(/C(=C(\C)Cc2ccc(OC)cc2)c2ccc(OC(=O)NCc3ccccc3)cc2)cc1 | 58% |
| O=[N+]([O-])c1c(O)c(Cl)cc(Cl)c1Cl | 109% |
| C=CC(=O)Nc1cccc(Oc2nccc(Nc3nnc(-c4ccc(Br)cc4)s3)n2)c1 | 86.4% |
| O=S(=O)(Nc1ccc2ccccc2c1)c1ccc(-c2cnc(C3CC3)o2)cc1 | 70.4% |
| CCCCCc1ccc(S(=O)(=O)Nc2ccc3nc(N)oc3c2)cc1 | 27.3% |
| C=CCN=c1sc(-c2ccc3ccccc3c2)cn1NC(=O)c1cc2ccc1CCc1ccc(cc1)CC2 | 33.5% |
| c1cc(OCCN2CCCCCC2)ccc1CNc1ccc2nc(CCC3CCCCC3)[nH]c2c1 | 51.4% |
| CC1=C2CC/C(C)=C/CC[C@]3(C)O[C@H]3CC/C(C)=C/[C@H]2OC1 | 95.2% |
| COc1ccc(C(O)c2cc3c(N)c(C(=O)Nc4cccc5ccccc45)sc3nc2C)cc1 (stereo not drawn) | 34.5% |
| CCOc1ncc([N+](=O)[O-])c(OCC)n1 | 113% |
| COc1ccc(C2[C@@H](Cl)C(=O)N2c2cc(OC)c(OC)c(OC)c2)cc1Cl (stereo partly drawn) | 56% |
| CS(=O)(=O)c1ccc(-c2nc3ccccc3n2CC(=O)N/N=C/c2ccccc2)cc1 | 116% |
| CN1CCN(c2ccc(NC3=CC(=O)c4ncncc4C3=O)cc2)CC1 | -99% (active) |
| Cn1c(=O)[nH]c(=O)c2nc3c(nc21)-c1ccccc1C3=O | 102% |
| COc1ccc(-c2cc(C(=O)N3N=C(c4ccc(N)cc4)CC3c3ccc(Cl)cc3)c3cc(OC)ccc3n2)cc1 (stereo not drawn) | 53.9% |
| O=c1cc(CP(=O)(O)O)c2cc(O)c(-c3ccccc3)cc2o1 | 98.5% |
| O=C1c2cccnc2C(=O)c2c1c(C(=O)OCCc1ccccn1)c1ccccn21 | 4.6% (active) |
| Cc1cc(C(=O)CCCC(=O)c2cc(C)c(O)c(C)c2)cc(C)c1O | 93.1% |
